“And” between values parts separate entries of the source, which are not always exact repeats. Equal values may be shown once. The campaign covered roughly 5,500 compounds. About 2,000 (36%) were called active. Another 18% or so got no clear call; they are omitted. Rule as the data show it: active = normalized growth mostly below about 0.91 (no sharp cut-off); inconclusive = no clear call, values can overlap the other calls; inactive = mostly above about 0.92. The list shows a part of the results.
Assay: chemical genetic growth profiling, strain panel (AID 1159580);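 also: tested at 20 µM; growth read once vehicle control cultures reached saturation at 30 °C; 1 = growth at the plate median or of vehicle wells; lower values mean less growth of the strain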
Conditions: S. cerevisiae deletion strains, growth OD

Measured: normalized growth

COc1ccc(-c2cc(=O)c3c(O)cc(O[C@@H]4O[C@H](CO[C@H]5O[C@H](C)[C@@H](O)[C@H](O)[C@@H]5O)[C@@H](O)[C@H](O)[C@H]4O)cc3o2)cc1O
inactive: locus YAL021C, strain ccr4, active compounds read low 1.01 | locus YAL026C, strain drs2, active compounds read low 1.05 | locus YAL030W, strain snc1, active compounds read low 1.02 | locus YBL061C, strain skt5, active compounds read low 1.02 | locus YBR009C, strain hhf1, active compounds read low 1.01 | locus YBR021W, strain FUR4, active compounds read low 1.03 | locus YBR023C, strain chs3, active compounds read low 1.01 | locus YBR171W, strain sec66, active compounds read low 1.02 | locus YBR229C, strain ROT2, active compounds read low 0.994 | locus YBR231C, strain swc5, active compounds read low 1.02 | locus YBR279W, strain paf1, active compounds read low 1.01 | locus YCL011C, strain gbp2, active compounds read low 1.01 | locus YCL016C, strain dcc1, active compounds read low 1.02 | locus YCL029C, strain bik1, active compounds read low 0.986 | locus YCL061C, strain MRC1, active compounds read low 1.01 | locus YCL069W, strain vba3, active compounds read low 1.03 | locus YCR088W, strain abp1, active compounds read low 1.01 | locus YDL005C, strain med2, active compounds read low 1.02 | locus YDL035C, strain GPR1, active compounds read low 0.983 | locus YDL040C, strain nat1, active compounds read low 1 | locus YDL074C, strain BRE1, active compounds read low 1.02 | locus YDL101C, strain DUN1, active compounds read low 0.995 | locus YDL185W, strain tfp1, active compounds read low 0.969 | locus YDL192W, strain arf1, active compounds read low 0.985 | locus YDR001C, strain nth1, active compounds read low 1.01 | locus YDR069C, strain doa4, active compounds read low 1.02 | locus YDR101C, strain arx1, active compounds read low 1 | locus YDR137W, strain rgp1, active compounds read low 1.03 | locus YDR150W, strain NUM1, active compounds read low 0.99 | locus YDR159W, strain sac3, active compounds read low 1.02 | locus YDR162C, strain NBP2, active compounds read low 0.972 | locus YDR195W, strain ref2 1.04 | locus YDR297W, strain sur2, active compounds read low 1.01 | locus YDR318W, strain mcm21, active compounds read low 1 | locus YDR334W, strain swr1, active compounds read low 1.02 | locus YDR335W, strain msn5, active compounds read low 1.01 | locus YDR388W, active compounds read low 0.991 | locus YDR392W, strain spt3, active compounds read low 0.987 | locus YDR502C, strain sam2, active compounds read low 0.993 | locus YEL003W, strain gim4, active compounds read low 1.02 | locus YEL037C, strain rad23, active compounds read low 1.01 | locus YEL061C, strain CIN8 (second series), active compounds read low 1.03 | locus YEL061C, strain CIN8, active compounds read low 0.997 | locus YER015W, strain faa2, active compounds read low 1.01 | locus YER016W, strain bim1, active compounds read low 1.02 | locus YER110C, active compounds read low 0.979 | locus YER111C, strain swi4, active compounds read low 1 | locus YER155C, strain BEM2 (second series), active compounds read low 1 | locus YER155C, strain BEM2, active compounds read low 0.995 | locus YER167W, strain BCK2, active compounds read low 0.981 | locus YFR010W, strain ubp6, active compounds read low 1.02 | locus YGL078C, strain dbp3, active compounds read low 1 | locus YGL086W, strain mad1, active compounds read low 1.01 | locus YGL167C, strain pmr1, active compounds read low 1.01 | locus YGL173C, strain kem1, active compounds read low 1.04 | locus YGL227W, strain vid30, active compounds read low 1.01 | locus YGL240W, strain doc1, active compounds read low 1.04 | locus YGL248W, strain PDE1, active compounds read low 0.999 | locus YGL253W, strain hxk2, active compounds read low 1 | locus YGR078C, strain PAC10, active compounds read low 1.01 | locus YGR135W, strain pre9, active compounds read low 0.956 | locus YGR252W, strain gcn5, active compounds read low 1.04 | locus YHR013C, strain ard1, active compounds read low 1.02 | locus YHR027C, strain rpn1, active compounds read low 1.02 | locus YHR030C, strain SLT2, active compounds read low 0.985 and 1 | locus YHR079C, strain IRE1 (second series), active compounds read low 0.991 | locus YHR079C, strain IRE1, active compounds read low 0.996 | locus YHR094C, strain hxt1, active compounds read low 0.977 | locus YHR129C, strain ARP1, active compounds read low 0.988 | locus YHR142W, strain chs7, active compounds read low 0.978 | locus YHR200W, strain rpn10, active compounds read low 0.989 | locus YIL066C, strain RNR3, active compounds read low 0.994 | locus YIL073C, strain SPO22, active compounds read low 0.963 | locus YIL125W, strain kgd1, active compounds read low 1.01 | locus YIR030C, strain dcg1, active compounds read low 0.985 | locus YJL092W, strain hpr5, active compounds read low 1.02 | locus YJL095W, strain BCK1 (second series), active compounds read low 1.01 | locus YJL095W, strain BCK1, active compounds read low 1.01 and 0.997 | locus YJL115W, strain asf1, active compounds read low 1.03 | locus YJL129C, strain trk1, active compounds read low 1.03 | locus YJL134W, strain LCB3, active compounds read low 0.988 | locus YJL154C, strain vps35, active compounds read low 1.02 | locus YJL164C, strain tpk1, active compounds read low 1.02 | locus YJL166W, strain qcr8, active compounds read low 1.02 | locus YJL168C, strain set2, active compounds read low 1 | locus YJL187C, strain SWE1 (second series), active compounds read low 1 | locus YJL187C, strain SWE1, active compounds read low 1.01 | locus YJR043C, strain POL32, active compounds read low 1.02 | locus YJR066W, strain TOR1, active compounds read low 0.981

From PubChem BioAssay AID1159580 (chemical genetic matrix, 2015)
